# Experimental data: PubChem BioAssay (EPA / NIEHS)
# The source made the active and inactive calls. The calls were made as follows, unless noted: active = hit-call score of the fitted dose curve at least 0.9, where 1 is the maximum; inactive = score below 0.9.
# Target: Peroxisome proliferator-activated receptor gamma (Homo sapiens) (UniProt P37231)
# Experiment: OT_PPARg_PPARgSRC1_1440: Odyssey Thera (OT) 24-hour Protein-Complementation Assay for Peroxisome Proliferator-activated Receptor Gamma/ SRC-1 Co-activator (AID 2283388; active = hit-call score of the fitted dose curve at least 0.9, where 1 is the maximum)
# Conditions: not given
# Outline: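 HEK293T transiently transfected with PPARg/SRC-1 split-Venus YFP fusions 48 h before dosing, then treated 24 h at 37C. Fixed cells imaged; nuclear/cytoplasmic 488 nm fluorescence ratio, gain of signal versus DMSO.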
# Sequence of Peroxisome proliferator-activated receptor gamma (Homo sapiens) (P37231 whole entry, looked up): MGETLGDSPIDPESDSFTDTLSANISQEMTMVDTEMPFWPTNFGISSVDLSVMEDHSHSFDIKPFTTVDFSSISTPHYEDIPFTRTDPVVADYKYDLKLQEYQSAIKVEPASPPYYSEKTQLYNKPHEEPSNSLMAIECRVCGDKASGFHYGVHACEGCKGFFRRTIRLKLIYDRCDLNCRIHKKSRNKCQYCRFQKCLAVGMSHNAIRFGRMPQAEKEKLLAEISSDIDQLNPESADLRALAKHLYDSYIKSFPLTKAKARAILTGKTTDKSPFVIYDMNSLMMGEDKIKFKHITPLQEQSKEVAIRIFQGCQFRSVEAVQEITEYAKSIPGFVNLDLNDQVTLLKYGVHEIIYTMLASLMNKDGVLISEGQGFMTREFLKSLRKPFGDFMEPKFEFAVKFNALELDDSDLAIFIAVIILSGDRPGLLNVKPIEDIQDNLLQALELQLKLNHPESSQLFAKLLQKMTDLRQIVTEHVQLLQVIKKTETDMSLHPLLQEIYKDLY
SMILES,outcome,AC50
C[C@]12CC[C@H]3C(=CCc4cc(O)ccc43)[C@@H]1CCC2=O,inactive,–
Cc1ccc(O)c(-n2nc3ccccc3n2)c1,inactive,–
COCCOCCC[Si](C)(O[Si](C)(C)C)O[Si](C)(C)C,inactive,–
O=C1C=CC(=O)N1c1ccccc1,inactive,–
CC(=O)CCC(C)C,inactive,–
CCCCCCCCCc1ccc(OCCO)cc1,inactive,–
CCC(Cc1c(I)cc(I)c(N)c1I)C(=O)O (stereo not drawn),inactive,–
O=C(c1ccccc1)c1ccc(O)cc1O,inactive,–
CCCCCCCC/C=C\CCCCCCCC(=O)N(C)CC(=O)O,inactive,–
CCCCCCCCCCCCC[N+](C)(C)Cc1ccccc1,inactive,–
CCCCCCCCCCCCCC[P+](CCCC)(CCCC)CCCC,inactive,–
CCN=c1cc2oc3cc(NCC)c(C)cc3c(-c3ccccc3C(=O)OCC)c-2cc1C,–,4.08 µM (active)
CC(C)(C)c1cc(CCC(=O)OCC(COC(=O)CCc2cc(C(C)(C)C)c(O)c(C(C)(C)C)c2)(COC(=O)CCc2cc(C(C)(C)C)c(O)c(C(C)(C)C)c2)COC(=O)CCc2cc(C(C)(C)C)c(O)c(C(C)(C)C)c2)cc(C(C)(C)C)c1O,inactive,–

# Read-out: not listed separately
# Experiment: CEETOX_H295R_11DCORT: CeeTox H295R High-throughput Steroidogenesis Assay for 11-Deoxycortisol (11DCORT) (AID 2283432);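 as to AC50: human adrenal H295R cells prestimulated with 10 µM forskolin for 48 h; 11-deoxycortisol secreted into the medium measured by LC-MS/MS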
# Conditions: actives raise or lower the signal
# Outline: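 Adrenal carcinoma line H295R, run per OECD 456 with minor changes, was forskolin-stimulated (10 uM, 48 h) before a 48 h chemical exposure at 0.1% DMSO. Secreted 11-deoxycortisol was quantified by HPLC-MS/MS.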
SMILES,AC50,outcome
C[C@]12CC[C@H]3C(=CCc4cc(O)ccc43)[C@@H]1CCC2=O,17.8 µM (active),–
CCN(CC)c1ccc(N=Nc2ccccc2)cc1,10 µM (active),–
CCN(CC)c1ccc(C=O)cc1,–,inactive
O=C1C=CC(=O)N1c1ccccc1,–,inactive
Cc1cc(O)c(C(C)(C)C)cc1C(C)(C)C,–,inactive
O=C(c1ccccc1)c1ccc(Cl)cc1,–,inactive
CCn1c2ccccc2c2ccccc21,50 µM (active),–
CCCCCCCCCc1ccc(OCCO)cc1,–,inactive
CCCCCCCCCCCCC[N+](C)(C)Cc1ccccc1,0.287 µM (active),–
CSc1ccc(O)cc1C,–,inactive

# Read-out: not listed separately
# Experiment: CEETOX_H295R_OHPREG: CeeTox H295R High-throughput Steroidogenesis Assay for OH-Pregnenolone (OHPREG) (AID 2283434)
# Conditions: actives raise or lower the signal
# Outline: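 H295R cells pre-stimulated 48 h with 10 uM forskolin, then exposed 48 h to chemical in 0.1% DMSO. 17alpha-hydroxypregnenolone in medium quantified by MTBE extraction and HPLC-MS/MS; bidirectional fit versus DMSO, viability checked by MTT.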
SMILES,AC50,outcome
C[C@]12CC[C@H]3C(=CCc4cc(O)ccc43)[C@@H]1CCC2=O,3.5 µM (active),–
CCN(CC)c1ccc(N=Nc2ccccc2)cc1,–,inactive
CCN(CC)c1ccc(C=O)cc1,–,inactive
O=C1C=CC(=O)N1c1ccccc1,–,inactive
Cc1cc(O)c(C(C)(C)C)cc1C(C)(C)C,–,inactive
O=C(c1ccccc1)c1ccc(Cl)cc1,–,inactive
CCn1c2ccccc2c2ccccc21,–,inactive
CCCCCCCCCc1ccc(OCCO)cc1,–,inactive
CCCCCCCCCCCCC[N+](C)(C)Cc1ccccc1,0.59 µM (active),–
CSc1ccc(O)cc1C,–,inactive
